Test results from PubChem BioAssay.

test: S6 kinase pathway phospho-S6 level changes – cell-based, A549, cytoblot, luminescence, serum-stimulated, primary screen (AID 1158); settings: 5 h, higher = more signal;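 also: serum-stimulated A549 lung adenocarcinoma cells; signal is phosphorylated S6 detected by cytoblot immunostaining with HRP secondary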

Row | Structure (SMILES) | z-score
1 | CCN(CC)c1ccc(N2CC=CC34O[C@@H]5/C=C\CCCOC(=O)C5[C@H]3C(=O)N(CCO)[C@@H]4C2=O)cc1 (some centres undefined) | -0.155
2 | C=CCNC(=O)[C@@H]1[C@H]2C(=O)O[C@H](c3ccccc3)[C@H](c3ccccc3)N2[C@H](c2ccccc2OCCO)[C@@]12C(=O)N(C(=O)OCCOC)c1ccc(C#CCNC(N)=O)cc12 | 0.425
3 | O=C1C[C@]2(c3ccc([N+](=O)[O-])cc3)C(=O)N(CCN3CCOCC3)c3cc(CO)ccc3[C@H]2N1C1CCCCC1 | 1.51
4 | CN1C(=O)C2C=CC(C(O)C3CC=CCC3)N(NC(=O)OC(C)(C)C)C2C1=O (centres undefined) | -1.01
5 | COCCCNC(=O)C1N=C(c2ccc(OCCCO)cc2)N(c2ccccc2)O1 (centres undefined) | 0.147
6 | C=C(COC)/C(=C/C[C@H](OC(=O)c1ccncc1)c1ccc(OCCO)cc1)c1cnc2ccccc2c1 | 0.123
7 | C=CC[C@@]1(C(=O)N(C)C)N=C(c2ccc(OCCCO)cc2)O[C@@H]1c1ccccc1N=[N+]=[N-] | -0.195
8 | C=CCOC(=O)[C@H]1[C@@H]2C(=O)O[C@@H](c3ccccc3)[C@@H](c3ccccc3)N2[C@@H](c2ccc(OCCOC(=O)[C@@H]3C[C@@H]4C(=O)N[C@@H](CCCC[N+](C)(C)C)C(=O)N4[C@@H]3c3ccc(O)cc3)cc2)[C@]12C(=O)Nc1ccccc12 | 1.28
9 | O=C1NC(=O)C2C1C=CC(C(O)c1cccc3ccccc13)N2Nc1ccccn1 (centres undefined) | -0.562
10 | COc1ccc(C(=O)Nc2cccc(CN3C(=O)[C@]4(O[C@H](CCO)[C@@H]([Si](C)(C)c5ccc(OC)cc5)[C@@H]4C)c4ccccc43)c2)cc1 | -0.59
11 | COC(=O)c1c(CC[C@@H](CO)NC(=O)N2CCC[C@H]2Cn2cc(-c3ccccn3)nn2)oc(C(C)=O)c1C(=O)OC | 0.882
12 | C=CCN1C(=O)[C@]2(O[C@H](CCO)[C@@H]([Si](C)(C)c3ccc(OC)cc3)[C@@H]2C)c2cc(N3C(=O)c4cccc5cccc3c45)ccc21 | 1.03
13 | O=C(NCc1ccccc1)[C@@]1(CCS(=O)(=O)c2ccccc2)N=C(c2ccc(OCCCO)cc2)O[C@H]1c1ccccc1 | 0.0734
14 | CC(C)C(=C=CC[C@@H](O)c1ccccc1OCCO)CCO | 0.278
15 | O=C(NCC(F)(F)F)[C@@H]1c2ccccc2C(=O)N(C2CCCCC2)[C@H]1c1ccc(CO)cc1 | -0.216
16 | CN1C(=O)C2C=CC(C(O)c3cccs3)N(Nc3ccccc3)C2C1=O (centres undefined) | -1.19
17 | COc1cc2c(cc1O)C(C1CC1)N(Cc1cc3c(cc1Br)OCO3)CC2 (centres undefined) | -0.074
18 | COCCOC(=O)N1C(=O)[C@@]2(c3cc(C#CCCO)ccc31)[C@H](c1ccc(OCCO)cc1)N1[C@H](c3ccccc3)[C@H](c3ccccc3)OC(=O)[C@H]1[C@@H]2C(=O)N1CCN(c2ncccn2)CC1 | -0.113
19 | O=C1O[C@H](c2ccccc2)[C@H](c2ccccc2)N2[C@H]1[C@@H](C(=O)NC[C@H](O)c1ccccc1)[C@]1(C(=O)Nc3ccccc31)[C@H]2c1ccc(OCCO)cc1 | 0.0578
20 | O=C1c2ccccc2[C@](Cc2ccccc2I)(C(=O)NC2CC2)[C@H](c2ccc(CO)cc2)N1C1CCCCC1 | -0.471
21 | CC(=O)NCCCC[C@@H]1NC(=O)[C@@H]2C[C@H](C(=O)NCCCCCCNC(=O)CS)[C@H](c3cccc(OCCO)c3)N2C1=O | 0.468
22 | COCCOC(=O)N1C(=O)[C@@]2(c3cc(C#CC4=CCCCC4)ccc31)[C@H](C(=O)N1CCc3cc(OC)c(OC)cc3C1)[C@H]1C(=O)O[C@H](c3ccccc3)[C@H](c3ccccc3)N1[C@@H]2c1ccc(OCCO)cc1 | 0.261
23 | COCCOC(=O)N1C(=O)[C@@]2(c3cc(C#CC4=CCCCC4)ccc31)[C@H](C(=O)Nc1nc3ccccc3s1)[C@H]1C(=O)O[C@H](c3ccccc3)[C@H](c3ccccc3)N1[C@@H]2c1ccccc1OCCO | 1.93
24 | COc1ccc(C(O)C2C=CC3C(=O)N(c4ccccc4)C(=O)C3N2Nc2ccc(C(C)C)cc2)cc1OCc1ccccc1 (centres undefined) | -0.951
